Inconclusive results are not listed. A call without a number means that no potency is given here. A number with no mark means an inactive call. Activity calls are given as the source filed them. Calls come from the whole dose curve; as a rule, active = well fitted cell-killing curve with a large enough effect in the repeat runs; inconclusive = weak or mixed curves, or effect the other way; inactive = flat fitted curve, though single readings scatter.
assay: qHTS assay to identify small molecule agonists of the estrogen receptor beta (ER-beta) signaling pathway - cell viability counter screen (AID 1259380); settings: ER-beta-bla HEK293T viability, CellTiter-Glo luminescence, 16 h; series mostly up to 92.4 µM; activity change, negative = cytotoxicity: at the top concentration; note: nearly all actives have a fitted effect of over 30% in size
From the text: National Center for Advancing Translational Sciences [NCATS]
NIH Chemical Genomics Center [NCGC]
U.S. Environmental Protection Agency [EPA]
National Institutes of Environmental Health Sciences [NIEHS]
National Toxicology Program [NTP]
U.S. Food and Drug Administration [FDA]
Estrogen receptor (ER), a nuclear hormone receptor, plays an important role in development, metabolic homeostasis and reproduction. Two subtypes of ER, ER-alpha and ER-beta, have similar expression patterns with some uniqueness in both types. Endocrine disrupting chemicals (EDCs) and their interactions with steroid hormone receptors like ER causes disruption of normal endocrine function. To identify the compounds that activate ER signaling, an ER beta-UAS-bla GripTite cell line (Life Technologies, Madison, WI, USA) containing a beta-lactamase reporter gene under the control of an UAS response element was used to screen Tox21 10K compound library. The cytotoxicity of the Tox21 compound library against the ER-beta-bla cell line was tested in parallel by measuring the cell viability using CellTiter-Glo assay in the same wells.
Tox21 Assay Protocol Summary:
ER-beta-UAS-bla HEK293T cells were dispensed at 2,000 cells/5 uL of assay medium containing 2% charcoal stripped FBS per well into black wall/clear-bottom 1536-well plates using a Multidrop Combi (ThermoFisher Scientific, Waltham, MA) dispenser. After the assay plates were incubated at a 37C and 5% CO2 for 6 hr, 23 nL of compounds dissolved in DMSO, positive controls or DMSO only was transferred to the assay plate by a Pintool station (Kalypsys, San Diego, CA). The plates were incubated at 37C and 5% CO2 for 16 hr. Then 1 uL of LiveBLAzerTM B/G FRET substrate was added using a BioRAPTR FRD (Flying Reagent Dispenser, Aurora Discovery, San Diego, CA) and then the plates were incubated at room temperature for 2 hours, and fluorescence intensity was measured by an Envision plate reader (PerkinElmer, Shelton, CT). For cell viability readout that measures cytotoxicity, 4 uL/well of CellTiter-Glo reagent was added into the assay plates using a FRD. After 30 min incubation at room temperature, the luminescence intensity in the plates was measured using a ViewLux (PerkinElmer) plate reader.

Compound	Potency	activity change, negative = cytotoxicity
NCCN1CCNCC1	inactive	
CC(C)OP(=O)(CP(=O)(OC(C)C)OC(C)C)OC(C)C	inactive	
CCCCCCCO	inactive	
CNC(=S)N(C)C	inactive	
CCCCOC(=O)c1ccc(N)cc1	inactive	
CC(=O)CCC=C(C)C	inactive	
CCCCCCCCCCCC(=O)OC	inactive	
O=C(O)Cn1c(=O)n(Cc2ccc(Br)cc2F)c(=O)c2ccc(Cl)cc21		-5.45% [at 42.5 µM]
CN/C(=C\[N+](=O)[O-])NCCSCc1csc(CN(C)C)n1		1.58%
CCO[Si](CCC#N)(OCC)OCC	inactive	
CCCCCCCC=O		6.5%
N#Cc1ccccc1	inactive	
COC(=O)CCCC(=O)OC		7.3%
CC(=O)OCc1ccco1	inactive	
C[C@]12CCC(=O)C=C1CC[C@@H]1[C@@H]2[C@@H](O)C[C@@]2(C)[C@H]1CC[C@]2(O)C(=O)CO	inactive	
C=CC[N+](C)(C)CC=C	inactive	
CCCCCCCCCCCCCCCC(=O)OC(C)C	inactive	
O=c1[nH]cnc2[nH]ncc12	inactive	
C=CCCCCCCCCC(=O)O		-3.62% [at 42.5 µM]
CCCCCCC=O	inactive	

Compound	Potency	activity change, negative = cytotoxicity
C=CCc1ccc(OC)c(OC)c1	inactive	
CC(CCl)OP(=O)(OC(C)CCl)OC(C)CCl (stereo not given)	inactive	
O=C1C(c2[nH]c3ccccc3c2O)=Nc2ccccc21	inactive	
COc1ccc(N)c(C)c1	inactive	
CC(=O)OC1CC(C)OC(C)O1 (stereo not given)	inactive	
Cc1ccc2ncccc2c1	inactive	
COCCCN	inactive	
CC(=O)OCc1ccccc1	inactive	
CC1(C)OC[C@@H]2O[C@@]3(C(=O)O)OC(C)(C)O[C@H]3[C@@H]2O1	inactive	
NCCNCCN	inactive	
CCOC(=O)c1ccc(N)cc1	inactive	
CN(C)c1ccc(Cc2ccc(N(C)C)cc2)cc1		-0.742%
CC(C)(C)c1cc(Cc2cc(C(C)(C)C)c(O)c(C(C)(C)C)c2)cc(C(C)(C)C)c1O	inactive	
Brc1ccc(Br)c(Br)c1	inactive	
CN1C(=O)CC[C@H]1c1cccnc1	inactive	
Cc1ccc(C(C)C)c(O)c1		5.77% [at 42.5 µM]
Nc1ccc(Cl)c(N)c1	inactive	
CSc1ccc(Cl)cc1	inactive	
CCO[Si](CCCN)(OCC)OCC	inactive	
O=C(O)c1ccc(S(=O)(=O)N(Cl)Cl)cc1	inactive	

— PubChem BioAssay (Tox21)
